Experimental data as given in PubChem BioAssay (EPA / NIEHS).
Records with an inconclusive call do not appear. The source made the active and inactive calls. The calls were made as follows: active = hit-call score of the fitted dose curve at least 0.9, where 1 is the maximum; inconclusive = response in the unintended direction; inactive = score below 0.9.

What follows are molecules tested on xenobiotic metabolism (CYP2C9), CYP2C9 (gene 1559) (assay: CLD_CYP2C9_6hr: CellzDirect (CLD) Gene Expression Assay for xenobiotic metabolism (CYP2C9) at 6 hours (AID 2283664)).
Protocol: CLD_6hr is a cell-based, multiplexed-readout assay that uses hepatocyte, a human liver primary cell, with measurements taken at 6 hours after chemical dosing in a 96-well plate.CLD_CYP2C9_6hr is one of 16 assay component(s) measured or calculated from the CLD_6hr assay. It is designed to make measurements of mRNA induction, a form of inducible reporter, as detected with chemiluminescence signals by Quantitative Nuclease Protection Assay (qNPA) technology.Data from the assay component CLD_CYP2C9_6hr was analyzed at the endpoint, CLD_CYP2C9_6hr, in the positive analysis fitting direction relative to DMSO as the negative control and baseline of activity. Using a type of inducible reporter, gain-of-signal activity can be used to understand changes in the reporter gene as they relate to the gene CYP2C9. Furthermore, this assay endpoint can be referred to as a primary readout. To generalize the intended target to other relatable targets, this assay endpoint is annotated to the cyp intended target family, where subfamily is xenobiotic metabolism.
Human hepatocyte cultures were treated daily for two consecutive days with fresh dosing solutions containing appropriate concentrations of the 320 ToxCast chemicals (chemical identities were blinded to CellzDirect and other ToxCast collaborators), vehicle control (0.2% DMSO), and positive control inducers as summarized in Table 1. Due to the large number of treatment groups and chemicals examined, the ToxCast chemicals were divided into two groups (spanning two independent cultures of hepatocytes from separate donor preparations (Hu778: ToxCast plates 1 and 2; Hu776: ToxCast plates 3 and 4). Each preparation of human hepatocyte cultures was treated with respective vehicle control, medium only control, set of six positive controls/reference chemicals for the five hepatic receptor pathways, and a subset of eight of the ToxCast chemicals (indoxacarb, pyrithiobac-sodium, norflurazon, cyhalofop-butyl, methomyl, thiram, acetochlor, and propiconazole). These replicate data, coupled with internal replicates designed within the blinded ToxCast chemical library, provided additional data to evaluate interindividual differences between hepatocyte preparations and their potential impact on chemical profiles.Cell morphology and integrity were evaluated using phase-contrast microscopy as an indicator of hepatocyte cell health (Tyson & Green, 1987). Cultures for each treatment group (i.e., media, vehicle [0.2% DMSO], positive control inducers [multiple concentrations], and the ToxCast chemicals [multiple concentrations]) were observed and cell morphology was assessed relative to vehicle control cultures at each harvest time point (0, 6, 24, or 48 h). […] Images were evaluated at the conclusion of the study to assess changes in cell integrity and account for the effects of chemical exposure on uncharacteristic changes in concentration-dependent gene expression profiles. The results from these determinations of apparent cytotoxicity were annotated (yes/no) alongside the corresponding qNPA data for reference.At the conclusion of each treatment period, hepatocyte cultures (96-well) were washed with 1 volume of HBSS, lysed by addition of 25 ul ArrayPlate lysis buffer (HTG, Tucson, AZ), and 70 ul/well of Denaturation Oil, denatured by incubation at 95C for 10 min, and frozen at approximately -70C until analysis by nuclease protection assay (qNPA) (Roberts et al., 2007). For qNPA analysis, cell lysates were thawed at 50C for approximately 30 min, qNPA probes were added, and samples were incubated at 95C for 10 min to begin the detection process by denaturing the target RNA, dissociating the duplexes and secondary structure hybridization. At the conclusion of the hybridization period, S1 nuclease reagent was added to each sample to digest all nonprotected nucleotides at 50C for 60-90 min. […]

| Structure (SMILES) | outcome |
| --- | --- |
| CNC(=O)ON=C(SC)C(=O)N(C)C | inactive |
| CCOC(=O)COc1cc(-c2nn(C)c(OC(F)F)c2Cl)c(F)cc1Cl | inactive |
| CSC1=N[C@@](C)(c2ccccc2)C(=O)N1Nc1ccccc1 | inactive |
| COP(=O)(OC)SCn1c(=O)oc2cc(Cl)cnc21 | inactive |
| CC[C@H](C)[C@H]1O[C@]2(C=C[C@@H]1C)C[C@@H]1C[C@@H](C/C=C(\C)[C@@H](O[C@H]3C[C@H](OC)[C@@H](O[C@H]4C[C@H](OC)[C@@H](NC)[C@H](C)O4)[C@H](C)O3)[C@@H](C)/C=C/C=C3\CO[C@@H]4[C@H](O)C(C)=C[C@@H](C(=O)O1)[C@]34O)O2 | inactive |
| Nc1nc(N)nc(NC2CC2)n1 | inactive |
| CCOP(=S)(OCC)Oc1ccc2c(C)c(Cl)c(=O)oc2c1 | inactive |
| Nc1c(Cl)cc([N+](=O)[O-])cc1Cl | inactive |
| CCCCOC(=O)c1ccccc1C(=O)O | inactive |
| CCCCSP(=O)(SCCCC)SCCCC | inactive |
| CC(=NC#N)N(C)Cc1ccc(Cl)nc1 | inactive |
| N#CSCSC#N | inactive |
| CCC(CC)Nc1c([N+](=O)[O-])cc(C)c(C)c1[N+](=O)[O-] | inactive |
| CC(C1CC1)C(O)(Cn1cncn1)c1ccc(Cl)cc1 (stereo not drawn) | inactive |
| O=C(O)c1cc(Oc2ccc(C(F)(F)F)cc2Cl)ccc1[N+](=O)[O-] | inactive |
| COc1cc(OC)nc(Sc2cccc(Cl)c2C(=O)O)n1 | inactive |
| CC(C)=CC1C(C(=O)OCN2C(=O)C3=C(CCCC3)C2=O)C1(C)C (stereo not drawn) | inactive |

| Structure (SMILES) | outcome |
| --- | --- |
| CCOP(=O)(OCC)Oc1cc(C)nc(C(C)C)n1 | inactive |
| C=C(C)[C@H]1Cc2c(ccc3c2O[C@@H]2COc4cc(OC)c(OC)cc4[C@@H]2C3=O)O1 | inactive |
| O=c1ccc(=O)[nH][nH]1 | inactive |
| O=[N+]([O-])c1cc(C(F)(F)F)c(Cl)c([N+](=O)[O-])c1Nc1ncc(C(F)(F)F)cc1Cl | inactive |
| Cc1ccn2nc(S(=O)(=O)Nc3c(F)cccc3F)nc2n1 | inactive |
| CSc1nc(NC(C)C)nc(NC(C)C)n1 | inactive |
| CCCSP(=O)(OCC)SCCC | inactive |
| CCNc1nc(Cl)nc(NC(C)(C)C#N)n1 | inactive |
| CSc1nnc(C(C)(C)C)c(=O)n1N | inactive |
| CC(C)N(C(=O)SCC(Cl)=C(Cl)Cl)C(C)C | inactive |
| COP(=O)(NC(C)=O)SC (stereo not drawn) | inactive |
| CN1COCN(Cc2cnc(Cl)s2)C1=N[N+](=O)[O-] | inactive |
| CON=C(C(=O)OC)c1ccccc1CON=C(C)c1cccc(C(F)(F)F)c1 | inactive |
| CCOP(=S)(OCC)OC(Cl)C(Cl)(Cl)Cl (stereo not drawn) | inactive |
| CCc1cccc(CC)c1N(COC)C(=O)CCl | inactive |
| COc1cccc(C(=O)NN(C(=O)c2cc(C)cc(C)c2)C(C)(C)C)c1C | inactive |
